# Test results: PubChem BioAssay AID1159580 (chemical genetic matrix, 2015)
# Screen size: about 5,500 compounds; about 2,000 (36%) were called active. Not shown: some 18% with an inconclusive outcome. This is one part of the list. Unmarked numbers belong to inactive results. Rule as the data show it: active = normalized growth mostly below about 0.91 (no sharp cut-off); inconclusive = no clear call, values can overlap the other calls; inactive = mostly above about 0.92.
# Experiment: chemical genetic growth profiling, strain panel (AID 1159580);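 also: tested at 20 µM; growth read once vehicle control cultures reached saturation at 30 °C; 1 = growth at the plate median or of vehicle wells; lower values mean less growth of the strain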
# Conditions: growth OD
compound,measurement,setting,value
Cc1cccc(CN2CCN(C(c3ccccc3)c3ccc(Cl)cc3)CC2)c1 (stereo not drawn),normalized growth,"S. cerevisiae deletion strains, locus YJR075W, strain HOC1, stronger effect = lower value",0.794 (active)
same,normalized growth,"S. cerevisiae deletion strains, locus YKL009W, strain mrt4, stronger effect = lower value",0.971
same,normalized growth,"S. cerevisiae deletion strains, locus YKL068W, stronger effect = lower value",0.992
same,normalized growth,"S. cerevisiae deletion strains, locus YKL085W, strain MDH1 (second series), stronger effect = lower value",0.978
same,normalized growth,"S. cerevisiae deletion strains, locus YKL085W, strain MDH1, stronger effect = lower value",0.978
same,normalized growth,"S. cerevisiae deletion strains, locus YKL160W, strain elf1, stronger effect = lower value",0.75 (active)
same,normalized growth,"S. cerevisiae deletion strains, locus YKR001C, strain vps1, stronger effect = lower value",0.47 (active)
same,normalized growth,"S. cerevisiae deletion strains, locus YKR026C, strain gcn3, stronger effect = lower value",0.969
same,normalized growth,"S. cerevisiae deletion strains, locus YKR091W, strain srl3, stronger effect = lower value",0.964
same,normalized growth,"S. cerevisiae deletion strains, locus YLL001W, strain dnm1, stronger effect = lower value",0.81 (active)
same,normalized growth,"S. cerevisiae deletion strains, locus YLL026W, stronger effect = lower value",0.8 (active)
same,normalized growth,"S. cerevisiae deletion strains, locus YLL041C, strain sdh2, stronger effect = lower value",0.926 (active)
same,normalized growth,"S. cerevisiae deletion strains, locus YLR027C, strain aat2, stronger effect = lower value",0.744 (active)
same,normalized growth,"S. cerevisiae deletion strains, locus YLR039C, strain RIC1, stronger effect = lower value",1.31
same,normalized growth,"S. cerevisiae deletion strains, locus YLR058C, strain SHM2, stronger effect = lower value",0.766 (active)
same,normalized growth,"S. cerevisiae deletion strains, locus YLR102C, strain apc9, stronger effect = lower value",0.99
same,normalized growth,"S. cerevisiae deletion strains, locus YLR113W, strain HOG1, stronger effect = lower value",0.912
same,normalized growth,"S. cerevisiae deletion strains, locus YLR221C, strain rsa3, stronger effect = lower value",0.601 (active)
same,normalized growth,"S. cerevisiae deletion strains, locus YLR258W, strain gsy2, stronger effect = lower value",0.721 (active)
same,normalized growth,"S. cerevisiae deletion strains, locus YLR262C, strain YPT6 (second series), stronger effect = lower value",0.905
same,normalized growth,"S. cerevisiae deletion strains, locus YLR262C, strain YPT6, stronger effect = lower value",1.06
same,normalized growth,"S. cerevisiae deletion strains, locus YLR268W, strain sec22, stronger effect = lower value",0.895
same,normalized growth,"S. cerevisiae deletion strains, locus YLR320W, strain mms22, stronger effect = lower value",0.713 (active)
same,normalized growth,"S. cerevisiae deletion strains, locus YLR330W, strain CHS5, stronger effect = lower value",0.743 (active)
same,normalized growth,"S. cerevisiae deletion strains, locus YLR342W, strain FKS1 (second series), stronger effect = lower value",0.791
same,normalized growth,"S. cerevisiae deletion strains, locus YLR342W, strain FKS1, stronger effect = lower value",0.929
same,normalized growth,"S. cerevisiae deletion strains, locus YLR357W, strain rsc2, stronger effect = lower value",0.908
same,normalized growth,"S. cerevisiae deletion strains, locus YLR370C, strain arc18, stronger effect = lower value",0.853 (active)
same,normalized growth,"S. cerevisiae deletion strains, locus YLR371W, strain rom2, stronger effect = lower value",0.964
same,normalized growth,"S. cerevisiae deletion strains, locus YLR384C, strain iki3, stronger effect = lower value",0.992
same,normalized growth,"S. cerevisiae deletion strains, locus YLR418C, strain cdc73, stronger effect = lower value",0.365 (active)
same,normalized growth,"S. cerevisiae deletion strains, locus YML016C, strain PPZ1, stronger effect = lower value",0.887 (active)
same,normalized growth,"S. cerevisiae deletion strains, locus YML032C, strain rad52, stronger effect = lower value",0.831 (active)
same,normalized growth,"S. cerevisiae deletion strains, locus YML120C, strain ndi1, stronger effect = lower value",0.616 (active)
same,normalized growth,"S. cerevisiae deletion strains, locus YML124C, strain tub3, stronger effect = lower value",0.977
same,normalized growth,"S. cerevisiae deletion strains, locus YMR058W, strain fet3, stronger effect = lower value",0.873 (active)
same,normalized growth,"S. cerevisiae deletion strains, locus YMR078C, strain ctf18, stronger effect = lower value",0.986
same,normalized growth,"S. cerevisiae deletion strains, locus YMR125W, strain sto1, stronger effect = lower value",0.854 (active)
same,normalized growth,"S. cerevisiae deletion strains, locus YMR129W, stronger effect = lower value",0.876 (active)
same,normalized growth,"S. cerevisiae deletion strains, locus YMR205C, strain PFK2, stronger effect = lower value",0.802 (active)
same,normalized growth,"S. cerevisiae deletion strains, locus YMR223W, strain ubp8, stronger effect = lower value",0.809 (active)
same,normalized growth,"S. cerevisiae deletion strains, locus YMR231W, strain pep5, stronger effect = lower value",0.526 (active)
same,normalized growth,"S. cerevisiae deletion strains, locus YMR263W, strain SAP30, stronger effect = lower value",0.754 (active)
same,normalized growth,"S. cerevisiae deletion strains, locus YMR307W, strain GAS1, stronger effect = lower value",0.611
same,normalized growth,"S. cerevisiae deletion strains, locus YNL067W, strain RPL9B, stronger effect = lower value",0.789 (active)
same,normalized growth,"S. cerevisiae deletion strains, locus YNL071W, strain lat1, stronger effect = lower value",0.801 (active)
same,normalized growth,"S. cerevisiae deletion strains, locus YNL183C, strain NPR1, stronger effect = lower value",0.947
same,normalized growth,"S. cerevisiae deletion strains, locus YNL209W, strain ssb2, stronger effect = lower value",0.54 (active)
same,normalized growth,"S. cerevisiae deletion strains, locus YNL233W, strain BNI4, stronger effect = lower value",0.692 (active)
same,normalized growth,"S. cerevisiae deletion strains, locus YNL248C, strain rpa49, stronger effect = lower value",0.806 (active)
same,normalized growth,"S. cerevisiae deletion strains, locus YNL250W, strain rad50, stronger effect = lower value",0.983
same,normalized growth,"S. cerevisiae deletion strains, locus YNL271C, strain bni1, stronger effect = lower value",0.988
same,normalized growth,"S. cerevisiae deletion strains, locus YNL298W, strain CLA4, stronger effect = lower value",0.988
same,normalized growth,"S. cerevisiae deletion strains, locus YNL307C, strain MCK1, stronger effect = lower value",0.96
same,normalized growth,"S. cerevisiae deletion strains, locus YNL322C, strain KRE1 (second series), stronger effect = lower value",0.685 (active)
same,normalized growth,"S. cerevisiae deletion strains, locus YNL322C, strain KRE1, stronger effect = lower value",0.972
same,normalized growth,"S. cerevisiae deletion strains, locus YNR049C, strain mso1, stronger effect = lower value",0.983
same,normalized growth,"S. cerevisiae deletion strains, locus YNR052C, strain pop2, stronger effect = lower value",0.724 (active)
same,normalized growth,"S. cerevisiae deletion strains, locus YOL012C, strain htz1",0.942
same,normalized growth,"S. cerevisiae deletion strains, locus YOL147C, strain pex11, stronger effect = lower value",0.913 (active)
same,normalized growth,"S. cerevisiae deletion strains, locus YOR001W, strain rrp6, stronger effect = lower value",0.802 (active)
same,normalized growth,"S. cerevisiae deletion strains, locus YOR061W, strain CKA2, stronger effect = lower value",0.916
same,normalized growth,"S. cerevisiae deletion strains, locus YOR069W, strain VPS5, stronger effect = lower value",0.955
same,normalized growth,"S. cerevisiae deletion strains, locus YOR070C, strain gyp1, stronger effect = lower value",0.735 (active)
same,normalized growth,"S. cerevisiae deletion strains, locus YOR080W, strain dia2, stronger effect = lower value",0.937
same,normalized growth,"S. cerevisiae deletion strains, locus YOR083W, strain WHI5, stronger effect = lower value",0.689 (active)
same,normalized growth,"S. cerevisiae deletion strains, locus YOR106W, strain vam3, stronger effect = lower value",0.549 (active)
same,normalized growth,"S. cerevisiae deletion strains, locus YOR136W, strain idh2, stronger effect = lower value",0.937
same,normalized growth,"S. cerevisiae deletion strains, locus YOR144C, strain elg1, stronger effect = lower value",0.973
same,normalized growth,"S. cerevisiae deletion strains, locus YOR184W, strain ser1, stronger effect = lower value",0.833 (active)
same,normalized growth,"S. cerevisiae deletion strains, locus YOR231W, strain MKK1, stronger effect = lower value",0.887
same,normalized growth,"S. cerevisiae deletion strains, locus YOR265W, strain rbl2, stronger effect = lower value",0.774 (active)
same,normalized growth,"S. cerevisiae deletion strains, locus YOR270C, strain vph1, stronger effect = lower value",0.524 (active)
same,normalized growth,"S. cerevisiae deletion strains, locus YOR290C, strain snf2, stronger effect = lower value",0.764 (active)
same,normalized growth,"S. cerevisiae deletion strains, locus YOR316C, strain cot1, stronger effect = lower value",0.98
same,normalized growth,"S. cerevisiae deletion strains, locus YPL051W, strain arl3, stronger effect = lower value",0.496 (active)
same,normalized growth,"S. cerevisiae deletion strains, locus YPL055C, strain LGE1, stronger effect = lower value",0.439 (active)
same,normalized growth,"S. cerevisiae deletion strains, locus YPL078C, strain atp4, stronger effect = lower value",0.887 (active)
same,normalized growth,"S. cerevisiae deletion strains, locus YPL106C, strain sse1, stronger effect = lower value",0.828 (active)
same,normalized growth,"S. cerevisiae deletion strains, locus YPL240C, strain hsp82, stronger effect = lower value",0.808 (active)
same,normalized growth,"S. cerevisiae deletion strains, locus YPL241C, strain CIN2, stronger effect = lower value",0.956
same,normalized growth,"S. cerevisiae deletion strains, locus YPL256C, strain CLN2, stronger effect = lower value",0.94
same,normalized growth,"S. cerevisiae deletion strains, locus YPR119W, strain clb2, stronger effect = lower value",0.996
same,normalized growth,"S. cerevisiae deletion strains, locus YPR141C, strain kar3, stronger effect = lower value",0.989
same,normalized growth,"S. cerevisiae deletion strains, locus YPR163C, strain tif3, stronger effect = lower value",0.721 (active)
same,normalized growth,"S. cerevisiae deletion strains, locus YPR167C, strain met16, stronger effect = lower value",0.884 (active)
same,normalized growth,"S. cerevisiae deletion strains, strain wtn01, stronger effect = lower value",0.761 (active)
same,normalized growth,"S. cerevisiae strains, strain wild type, stronger effect = lower value",0.812 (active)
